Laboratory results taken from PubChem BioAssay (EPA / NIEHS).
Where “and” joins values, the source holds several entries; their conditions need not be identical. Equal values may be shown once. Some structures have more than one record in an assay (separate samples or runs), and their calls can disagree. Calls of active or inactive are those of the source. The calls were made as follows: active = hit-call score of the fitted dose curve at least 0.9, where 1 is the maximum; inactive = score below 0.9.

Assays:
[1] = molecular target: Paired box protein Pax-6 (Homo sapiens) (UniProt P26367); test: ATG_Pax6_CIS: Attagene CIS-FACTORIAL HepG2 Assay for human Paired Box 6 (PAX6) (AID 2282956); conditions: HepG2 CIS-FACTORIAL PAX6 reporter transcription, RNA readout; actives raise or lower the signal
Chain of Paired box protein Pax-6 (Homo sapiens) (P26367 whole entry, looked up): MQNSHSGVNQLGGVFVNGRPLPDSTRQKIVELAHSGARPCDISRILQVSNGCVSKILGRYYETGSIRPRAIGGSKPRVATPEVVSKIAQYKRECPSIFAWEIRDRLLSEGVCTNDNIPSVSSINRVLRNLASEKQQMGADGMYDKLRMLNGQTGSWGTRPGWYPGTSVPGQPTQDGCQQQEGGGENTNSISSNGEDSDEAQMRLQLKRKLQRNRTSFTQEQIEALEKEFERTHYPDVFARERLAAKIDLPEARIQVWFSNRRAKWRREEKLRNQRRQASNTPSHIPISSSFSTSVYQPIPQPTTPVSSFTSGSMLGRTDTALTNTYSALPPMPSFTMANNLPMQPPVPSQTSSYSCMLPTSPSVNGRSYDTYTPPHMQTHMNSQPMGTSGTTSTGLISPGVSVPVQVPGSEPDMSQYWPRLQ
Summary of the method: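 Values derive from bidirectional curve fitting of reporter mRNA signal relative to DMSO. HepG2 cells bearing transfected cis-regulated MRTUs were exposed for 24 h; transcripts were read by RT-PCR and capillary electrophoresis.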

[2] = ATG_PXRE_CIS: Attagene CIS-FACTORIAL HepG2 Assay for human Pregnane X Receptor Element (PXRE) (AID 2282957); conditions: HepG2 Attagene CIS-FACTORIAL PXRE reporter, mRNA; actives raise or lower the signal
Summary of the method: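 Reporter transcripts under endogenous PXR-responsive cis-regulation quantified from total RNA of transfected HepG2 cells 24 h post-dosing, via RT-PCR with fluorescent primer extension and capillary electrophoresis. Gain or loss of signal fitted against DMSO baseline.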

[3] = ATG_PPRE_CIS: Attagene CIS-FACTORIAL HepG2 Assay for human Peroxisome Proliferator-activated Response Element (PPRE) (AID 2282958); conditions: HepG2 PPRE cis-element reporter, Attagene transcription factor profiling; actives raise or lower the signal
Summary of the method: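 Endogenous PPRE-driven transcription is measured in HepG2 cells carrying transfected multi-reporter constructs. Reporter transcripts are quantified by RT-PCR, HpaI digestion and capillary electrophoresis 24 h after dosing. DMSO baseline, bidirectional fit.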

[4] = ATG_RORE_CIS: Attagene CIS-FACTORIAL HepG2 Assay for human RAR-related Orphan Receptor Element (RORE) (AID 2282959); conditions: HepG2 Attagene cis-factorial RORE reporter, mRNA; actives raise or lower the signal
Summary of the method: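 RORE reporter transcripts reflecting endogenous factor activity were read after 24 h compound exposure of transfected HepG2 cells, using reverse transcription, PCR, fluorescent labelling and capillary electrophoresis sizing. Gain or loss fitted against DMSO.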

[5] = ATG_Sox_CIS: Attagene CIS-FACTORIAL HepG2 Assay for human SRY-box transcription factor (SOX) (AID 2282960); conditions: HepG2 Attagene cis-factorial SOX reporter, mRNA; actives raise or lower the signal
Summary of the method: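 Reporter transcripts, measured by RT-PCR and capillary electrophoresis of labelled fragments, report endogenous SOX transcription factor activity. Transiently transfected human HepG2 cells receive chemical for 24 h; changes in either direction are fitted relative to DMSO.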

[6] = molecular target: Transcription factor Sp1 (Homo sapiens) (UniProt P08047); test: ATG_Sp1_CIS: Attagene CIS-FACTORIAL HepG2 Assay for human Specificity Protein 1 (Sp1) (AID 2282961); conditions: HepG2 Sp1 cis-reporter transcription, actives raise or lower the signal
Chain of Transcription factor Sp1 (Homo sapiens) (P08047 whole entry, looked up): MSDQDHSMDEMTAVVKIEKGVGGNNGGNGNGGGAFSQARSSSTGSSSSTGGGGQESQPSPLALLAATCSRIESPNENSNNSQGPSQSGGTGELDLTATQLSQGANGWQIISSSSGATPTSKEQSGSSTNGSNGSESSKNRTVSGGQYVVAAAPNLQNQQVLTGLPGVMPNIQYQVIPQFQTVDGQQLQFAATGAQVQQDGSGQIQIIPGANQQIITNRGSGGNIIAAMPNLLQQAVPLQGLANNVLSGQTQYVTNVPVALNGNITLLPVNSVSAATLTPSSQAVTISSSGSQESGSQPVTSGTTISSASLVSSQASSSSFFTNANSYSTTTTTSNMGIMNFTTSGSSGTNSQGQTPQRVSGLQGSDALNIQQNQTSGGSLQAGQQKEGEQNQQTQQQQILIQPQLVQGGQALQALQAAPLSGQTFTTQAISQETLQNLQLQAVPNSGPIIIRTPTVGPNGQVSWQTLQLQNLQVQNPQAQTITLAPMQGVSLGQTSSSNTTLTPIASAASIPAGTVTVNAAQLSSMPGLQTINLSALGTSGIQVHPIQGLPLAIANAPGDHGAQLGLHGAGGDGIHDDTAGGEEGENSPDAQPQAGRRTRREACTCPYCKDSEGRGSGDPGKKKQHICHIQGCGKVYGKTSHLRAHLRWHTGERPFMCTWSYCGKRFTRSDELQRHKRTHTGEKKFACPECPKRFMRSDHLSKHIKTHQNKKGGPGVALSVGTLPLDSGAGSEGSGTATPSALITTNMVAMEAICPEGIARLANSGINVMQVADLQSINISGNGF
Summary of the method: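 Read-out is reporter transcript level, measured by RT-PCR and fluorescent capillary electrophoresis after 24 h chemical treatment. System: transiently transfected HepG2 cells reporting endogenous transcription factor activity; gain or loss fitted against DMSO baseline.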

[7] = ATG_SREBP_CIS: Attagene CIS-FACTORIAL HepG2 Assay for human Sterol Regulatory Element Binding (SREBP) (AID 2282962); conditions: HepG2 Attagene cis-factorial SREBP reporter, mRNA; actives raise or lower the signal
Summary of the method: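 Values derive from bidirectional curve fitting with DMSO as baseline. The underlying measurement is reporter mRNA from cis-element-regulated units in transiently transfected HepG2, quantified by RT-PCR and capillary electrophoresis after 24 h exposure.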

[8] = molecular target: Signal transducer and activator of transcription 3 (Homo sapiens) (UniProt P40763); test: ATG_STAT3_CIS: Attagene CIS-FACTORIAL HepG2 Assay for human Signal Transducer and Activator of Transcription 3 (STAT3) (AID 2282963); conditions: HepG2, Attagene cis-factorial STAT3 reporter transcription; actives raise or lower the signal
Chain of Signal transducer and activator of transcription 3 (Homo sapiens) (P40763 whole entry, looked up): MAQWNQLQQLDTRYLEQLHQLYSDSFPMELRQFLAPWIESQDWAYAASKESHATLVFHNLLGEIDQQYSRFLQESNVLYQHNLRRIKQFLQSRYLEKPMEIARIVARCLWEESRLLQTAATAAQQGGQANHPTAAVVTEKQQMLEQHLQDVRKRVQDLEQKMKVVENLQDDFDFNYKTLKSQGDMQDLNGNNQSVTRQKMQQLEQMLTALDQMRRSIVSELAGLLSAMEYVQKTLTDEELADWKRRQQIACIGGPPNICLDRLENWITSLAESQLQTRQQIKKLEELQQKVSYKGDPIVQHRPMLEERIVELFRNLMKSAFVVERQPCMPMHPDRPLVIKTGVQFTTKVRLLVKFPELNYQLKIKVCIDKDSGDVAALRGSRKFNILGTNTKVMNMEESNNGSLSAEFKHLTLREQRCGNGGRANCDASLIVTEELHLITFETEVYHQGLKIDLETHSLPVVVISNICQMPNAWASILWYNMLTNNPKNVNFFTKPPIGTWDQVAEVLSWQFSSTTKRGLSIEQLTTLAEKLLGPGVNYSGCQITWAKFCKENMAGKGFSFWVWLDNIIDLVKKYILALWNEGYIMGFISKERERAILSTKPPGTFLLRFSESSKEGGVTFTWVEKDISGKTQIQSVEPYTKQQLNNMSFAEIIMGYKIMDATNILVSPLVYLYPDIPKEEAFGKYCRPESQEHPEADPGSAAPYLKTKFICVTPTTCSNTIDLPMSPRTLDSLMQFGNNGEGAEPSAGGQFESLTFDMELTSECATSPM
Summary of the method: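 Readout is reporter transcript quantified by RT-PCR and capillary electrophoresis, with 6-FAM primer extension and HpaI digestion. Total RNA is taken 24 h after dosing transiently transfected HepG2 carrying cis-regulated reporter units. Bidirectional fit against DMSO.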

[9] = ATG_TA_CIS: Attagene CIS-FACTORIAL HepG2 Assay for human TA Basal Promoter (AID 2282964); conditions: HepG2 Attagene CIS-factorial TA basal promoter reporter; actives raise or lower the signal
Summary of the method: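 HepG2 cells transiently transfected with multiplexed cis-promoter reporter units, dosed 24 h. Reporter mRNA measured by RT-PCR, 6-FAM labelling, HpaI digestion and capillary electrophoresis; bidirectional fit versus DMSO baseline, serving as background control.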

[10] = ATG_TCF_b_cat_CIS: Attagene CIS-FACTORIAL HepG2 Assay for human T-Cell-Factor with beta-catenin (TCF/b-cat) (AID 2282965); conditions: HepG2 TCF/beta-catenin cis-reporter transcription, actives raise or lower the signal
Summary of the method: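 Measured: reporter mRNA in HepG2 transiently transfected with cis-promoter reporter units, 24 h after chemical addition. Fitting was bidirectional, DMSO as negative control.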

| Compound | outcome [1] | AC50 [2] | outcome [2] | AC50 [3] | outcome [3] | outcome [4] | outcome [5] | AC50 [6] | outcome [6] | AC50 [7] | outcome [8] | outcome [9] | outcome [10] | outcome [7] | AC50 [10] | AC50 [4] | AC50 [9] | AC50 [1] | AC50 [5] |
| --- | --- | --- | --- | --- | --- | --- | --- | --- | --- | --- | --- | --- | --- | --- | --- | --- | --- | --- | --- |
| O=c1c(-c2ccc(O)cc2)coc2cc(O)cc(O)c12 | inactive | 27.9 µM (active) | inactive | 14.7 µM (active) and 66.3 µM (active) and 50 µM (active) | inactive | inactive | inactive | 58.4 µM (active) and 80.7 µM (active) | inactive | 28.2 µM (active) [middle of 4 runs] | inactive | inactive | inactive |  |  |  |  |  |  |
| Cc1cccc2ccccc12 | inactive |  | inactive |  | inactive | inactive | inactive |  | inactive |  | inactive | inactive |  | inactive |  |  |  |  |  |
| CCCCCc1ccc(N)cc1 | inactive | 72.9 µM (active) and 27.4 µM (active) and 21.2 µM (active) | inactive |  | inactive | inactive | inactive |  | inactive |  | inactive | inactive | inactive | inactive | 8.92 µM (active) and 6.2 µM (active) and 19.5 µM (active) |  |  |  |  |
| CC(O)CC(C)(C)O (stereo not drawn) | inactive | 37.5 µM (active) | inactive |  |  | inactive | inactive |  | inactive |  | inactive | inactive | inactive | inactive |  |  |  |  |  |
| Cc1ncc(CO)c(CO)c1O | inactive |  | inactive |  | inactive | inactive | inactive |  | inactive |  | inactive | inactive |  | inactive |  |  |  |  |  |
| C[C@]12CC[C@@H]3c4ccc(O)cc4CC[C@H]3[C@@H]1CC[C@H]2O | inactive | 7.87 µM (active) and 6.41 µM (active) and 4.84 µM (active) | inactive |  | inactive | inactive | inactive |  | inactive | 27.6 µM (active) | inactive | inactive |  | inactive |  |  |  |  |  |
| Clc1cc(Cl)c2c(c1)N=C1CCCCCN1C2 | inactive | 13.2 µM (active) |  |  | inactive | inactive | inactive |  | inactive |  | inactive | inactive |  | inactive |  |  |  |  |  |
| CCCC(=O)OCCC(C)C | inactive |  | inactive |  | inactive | inactive | inactive |  | inactive |  | inactive | inactive | inactive | inactive |  |  |  |  |  |
| CCCCOC(=O)CC(CC(=O)OCCCC)(OC(C)=O)C(=O)OCCCC | inactive | 1.18 µM (active) and 705 nM (active) |  |  | inactive | inactive | inactive |  | inactive |  | inactive | inactive | inactive | inactive |  | 27.5 µM (active) |  |  |  |
| CN(C)c1ccc(C(=C2C=CC(=[N+](C)C)C=C2)c2ccc(N(C)C)cc2)cc1 | inactive | 2.19 µM (active) |  |  | inactive | inactive | inactive | 1.69 µM (active) |  |  | inactive |  |  | inactive |  |  | 0.99 µM (active) |  |  |
| CC(=O)N1CCN(c2ccc(OC[C@H]3CO[C@](Cn4ccnc4)(c4ccc(Cl)cc4Cl)O3)cc2)CC1 |  | 0.942 µM (active) |  |  | inactive |  | inactive | 49.9 µM (active) |  | 5.24 µM (active) | inactive |  |  |  | 5.19 µM (active) | 1.58 µM (active) | 4.84 µM (active) | 10 µM (active) |  |
| CCCCCCCC[Si](OCC)(OCC)OCC | inactive | 8.67 µM (active) [middle of 4 runs] |  | 62.9 µM (active) and 70.5 µM (active) | inactive | inactive | inactive | 159 µM (active) | inactive | 100 µM (active) | inactive | inactive |  | inactive |  |  |  |  | 147 µM (active) |
| CN(C)C(=O)C1(N2CCCCC2)CCN(CC[C@@]2(c3ccc(Cl)c(Cl)c3)CN(C(=O)c3ccccc3)CCO2)CC1 | inactive | 0.17 µM (active) |  |  | inactive | inactive | inactive |  | inactive | 0.436 µM (active) | inactive | inactive |  |  |  |  |  |  |  |
| Oc1ccccc1 | inactive |  | inactive |  | inactive | inactive | inactive |  | inactive |  | inactive | inactive |  | inactive |  |  |  |  |  |
| CCCCCCCCCCCC[N+](C)(C)C | inactive | 1.26 µM (active) | inactive |  | inactive | inactive | inactive |  | inactive | 26.1 µM (active) and 25.6 µM (active) | inactive | inactive | inactive |  |  |  |  |  |  |
| O=c1[nH]sc2ccccc12 | inactive | 51.7 µM (active) |  |  | inactive | inactive |  |  | inactive |  | inactive | inactive |  | inactive |  |  |  |  | 42.9 µM (active) |
| CCCCCCCCOc1ccc(C(=O)c2ccccc2)c(O)c1 | inactive |  | inactive |  | inactive | inactive | inactive |  | inactive |  | inactive | inactive |  | inactive |  |  |  |  |  |
| CC[C@@H]1C[C@H](N(Cc2cc(C(F)(F)F)cc(C(F)(F)F)c2)C(C)=O)c2cc(C(F)(F)F)ccc2N1C(=O)OC(C)C | inactive | 0.0676 µM (active) |  |  | inactive | inactive | inactive |  | inactive |  | inactive | inactive | inactive | inactive |  |  |  |  |  |
